From PubChem BioAssay (Tox21)
Values joined by “and” are separate entries in the source; they are usually repeats but may differ in a detail not shown here. Equal values may be shown once. Some structures have more than one record in an assay (separate samples or runs), and their calls can disagree. Active and inactive are the calls of the source. Where a call stands in place of a potency, no number is given. Unless noted, calls follow the shape of the dose curve; as a rule, active = well fitted curve in the direction sought with a large enough effect in the repeat runs; inconclusive = weak or mixed curves; inactive = no such curve, though single readings can be large; an effect the other way counts as inactive or inconclusive.

Tests used:
[1] = qHTS assay to identify small molecule antagonists of the thyroid receptor (TR) signaling pathway - cell viability counter screen (AID 743064); also: nearly all actives have a fitted effect of over 50% in size; also: potency is read from the fitted curve at half-maximal effect
Procedure, shortened: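 Compounds were tested on GH3.TRE-Luc cells in the presence of T3 at 1 nM final. Following 23.5 h at 37 °C, cell viability was quantified by CellTiter-Fluor.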

[2] = qHTS assay to identify small molecule antagonists of the thyroid receptor (TR) signaling pathway (AID 743065); also: nearly all actives have a fitted effect of over 55% in size; also: potency is read from the fitted curve at half-maximal effect
Procedure, shortened: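 Antagonism measured as loss of luciferase signal in GH3 cells stably carrying a TRE-luciferase reporter, co-treated with compound and T3 (1 nM final) for 23.5 h at 37 C. Viability was read in the same well by CellTiter-Fluor.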

[3] = system: thyroid hormone receptor (rat, GH3 cells); assay: qHTS assay to identify small molecule agonists of the thyroid receptor (TR) signaling pathway (AID 743066; calls by dose curve)
[4] = target: Estrogen receptor (Homo sapiens) (UniProt P03372); assay: qHTS assay to identify small molecule antagonists of the estrogen receptor alpha (ER-alpha) signaling pathway (AID 743069; active = well fitted curve in the direction sought with a large enough effect in the signal ratio in the repeat runs, not every such curve was filed as active; inconclusive = weak or mixed curves, or effect the other way; inactive = no such curve, though single readings can be large or run the other way; the % refers to the signal ratio; also: potency is read from the fitted curve at half-maximal effect)
Chain of Estrogen receptor (Homo sapiens) (P03372 whole entry, looked up): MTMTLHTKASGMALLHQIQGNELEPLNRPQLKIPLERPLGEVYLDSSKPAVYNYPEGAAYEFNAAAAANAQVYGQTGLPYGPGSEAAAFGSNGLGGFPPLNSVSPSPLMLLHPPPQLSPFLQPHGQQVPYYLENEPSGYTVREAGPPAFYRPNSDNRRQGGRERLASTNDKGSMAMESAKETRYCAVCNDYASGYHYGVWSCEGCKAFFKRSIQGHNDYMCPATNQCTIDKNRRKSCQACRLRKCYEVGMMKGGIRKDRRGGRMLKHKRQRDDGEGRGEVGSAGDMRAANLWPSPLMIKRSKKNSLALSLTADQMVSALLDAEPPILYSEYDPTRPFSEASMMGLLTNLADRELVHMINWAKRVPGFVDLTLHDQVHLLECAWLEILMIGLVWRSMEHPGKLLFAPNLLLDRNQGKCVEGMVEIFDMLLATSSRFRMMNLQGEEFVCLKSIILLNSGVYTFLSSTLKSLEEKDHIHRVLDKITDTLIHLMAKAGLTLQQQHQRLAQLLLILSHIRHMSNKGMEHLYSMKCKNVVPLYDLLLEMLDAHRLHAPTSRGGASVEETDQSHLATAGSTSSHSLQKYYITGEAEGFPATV
Procedure, shortened: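 Compound effects are measured against 17beta-estradiol stimulation in HEK293 cells with a UAS-controlled beta-lactamase reporter for ER-alpha. Exposure lasts 18 hr at 37C; LiveBLAzer B/G FRET substrate follows for 2 hr at room temperature.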

[5] = qHTS assay to identify small molecule antagonists of the estrogen receptor alpha (ER-alpha) signaling pathway - cell viability counter screen (AID 743074; calls by dose curve;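 also: HEK293 cells carrying ER-alpha-UAS-bla reporter stimulated with 17beta-estradiol; nearly all actives have a fitted effect of over 45% in size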)
[6] = target: Estrogen receptor (Homo sapiens) (UniProt P03372); assay: qHTS assay to identify small molecule agonists of the estrogen receptor alpha (ER-alpha) signaling pathway (AID 743075; calls by dose curve; also: potency is read from the fitted curve at half-maximal effect)
[7] = target: Estrogen receptor (Homo sapiens) (UniProt P03372); assay: qHTS assay to identify small molecule agonists of the estrogen receptor alpha (ER-alpha) signaling pathway using the BG1 cell line (AID 743079); conditions: BG1Luc4E2 cells, ERE-luciferase agonist, 22 h; activation: at 70.3 µM (top of the series) unless noted; also: nearly all actives have a fitted effect of over 20% in size; also: potency is read from the fitted curve at half-maximal effect
[8] = qHTS assay to identify small molecule antagonists of the estrogen receptor alpha (ER-alpha) signaling pathway using the BG1 cell line (AID 743080; calls by dose curve;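 also: BG1 cells stimulated with 17beta-estradiol alongside compound; nearly all actives have a fitted effect of over 25% in size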)
Procedure, shortened: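 Luciferase inhibition measured with ONE-Glo after 30 min at RT in BG1Luc4E2 cells given test compounds and 17beta-estradiol for 21.5 h at 37 C; CellTiter-Fluor viability read in the same wells beforehand.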

[9] = qHTS assay to identify small molecule antagonists of the estrogen receptor alpha (ER-alpha) signaling pathway using the BG1 cell line - cell viability counter screen (AID 743081);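 also: compound given together with 17beta-estradiol as the ER stimulus; nearly all actives have a fitted effect of over 45% in size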; also: potency is read from the fitted curve at half-maximal effect
Aromatase (Homo sapiens) = Aromatase (Homo sapiens) (UniProt P11511); assay: qHTS assay to identify aromatase inhibitors (AID 743083); also: nearly all actives have a fitted effect of over 55% in size; also: potency is read from the fitted curve at half-maximal effect
Chain of Aromatase (Homo sapiens) (P11511 whole entry, looked up): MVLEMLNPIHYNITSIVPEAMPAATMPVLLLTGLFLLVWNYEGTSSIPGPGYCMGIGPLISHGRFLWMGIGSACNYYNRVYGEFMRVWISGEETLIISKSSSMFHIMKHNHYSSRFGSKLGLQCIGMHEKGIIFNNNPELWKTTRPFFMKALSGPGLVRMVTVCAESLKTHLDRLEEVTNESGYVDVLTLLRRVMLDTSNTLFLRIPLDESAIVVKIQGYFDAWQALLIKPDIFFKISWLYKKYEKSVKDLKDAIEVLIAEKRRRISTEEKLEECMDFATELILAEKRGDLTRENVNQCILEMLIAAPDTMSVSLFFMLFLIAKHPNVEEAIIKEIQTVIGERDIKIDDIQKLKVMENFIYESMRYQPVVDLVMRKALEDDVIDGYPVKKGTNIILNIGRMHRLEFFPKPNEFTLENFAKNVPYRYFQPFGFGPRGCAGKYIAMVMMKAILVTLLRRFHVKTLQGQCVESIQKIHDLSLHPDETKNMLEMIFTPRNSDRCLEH

[10] = qHTS assay to identify aromatase inhibitors - cell viability counter screen (AID 743084);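 also: cells stimulated with testosterone during compound exposure; nearly all actives have a fitted effect of over 55% in size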; also: potency is read from the fitted curve at half-maximal effect
[11] = target: Aryl hydrocarbon receptor (Homo sapiens) (UniProt P35869); assay: qHTS assay to identify small molecule that activate the aryl hydrocarbon receptor (AhR) signaling pathway (AID 743085); also: nearly all actives have a fitted effect of over 15% in size; also: potency is read from the fitted curve at half-maximal effect;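 as to activation: HG2L7.5c1 human HepG2 liver cells with stably integrated DRE-driven firefly reporter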
Chain of Aryl hydrocarbon receptor (Homo sapiens) (P35869 whole entry, looked up): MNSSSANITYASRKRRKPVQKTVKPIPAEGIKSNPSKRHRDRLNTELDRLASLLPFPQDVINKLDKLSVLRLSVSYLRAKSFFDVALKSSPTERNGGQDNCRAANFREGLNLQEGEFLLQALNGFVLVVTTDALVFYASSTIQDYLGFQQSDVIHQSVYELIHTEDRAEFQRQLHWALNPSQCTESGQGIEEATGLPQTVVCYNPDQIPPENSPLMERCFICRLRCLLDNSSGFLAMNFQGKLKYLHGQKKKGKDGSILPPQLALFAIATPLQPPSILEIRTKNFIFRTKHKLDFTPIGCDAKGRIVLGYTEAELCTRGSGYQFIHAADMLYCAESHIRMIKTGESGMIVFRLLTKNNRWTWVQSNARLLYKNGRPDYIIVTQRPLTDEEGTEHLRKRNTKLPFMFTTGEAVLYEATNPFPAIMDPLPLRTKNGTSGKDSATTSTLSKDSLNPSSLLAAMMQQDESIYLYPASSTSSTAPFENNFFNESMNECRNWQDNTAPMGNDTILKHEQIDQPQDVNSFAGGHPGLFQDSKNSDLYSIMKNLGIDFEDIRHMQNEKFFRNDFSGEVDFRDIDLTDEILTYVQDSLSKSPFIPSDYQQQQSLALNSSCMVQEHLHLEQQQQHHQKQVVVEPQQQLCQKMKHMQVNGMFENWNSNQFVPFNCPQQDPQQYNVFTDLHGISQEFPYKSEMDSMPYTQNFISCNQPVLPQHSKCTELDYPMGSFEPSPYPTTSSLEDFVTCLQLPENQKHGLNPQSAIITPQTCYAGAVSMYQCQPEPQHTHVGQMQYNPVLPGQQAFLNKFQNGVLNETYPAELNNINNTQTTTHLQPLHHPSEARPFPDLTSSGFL
Procedure, shortened: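 24 h compound exposure, 37C, HepG2-derived HG2L7.5c1 cells with DRE-responsive luciferase. Readouts: fluorescence viability, then luminescence at room temperature after 30 min.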

[12] = target: Peroxisome proliferator-activated receptor gamma (Homo sapiens) (UniProt P37231); assay: qHTS assay to identify small molecule agonists of the peroxisome proliferator-activated receptor gamma (PPARg) signaling pathway (AID 743094; active = well fitted activation curve with a large enough effect in the signal ratio in the repeat runs, not every such curve was filed as active; inconclusive = weak or mixed curves, or effect the other way; inactive = no such curve, though single readings can be large or run the other way; the % refers to the signal ratio)
Chain of Peroxisome proliferator-activated receptor gamma (Homo sapiens) (P37231 whole entry, looked up): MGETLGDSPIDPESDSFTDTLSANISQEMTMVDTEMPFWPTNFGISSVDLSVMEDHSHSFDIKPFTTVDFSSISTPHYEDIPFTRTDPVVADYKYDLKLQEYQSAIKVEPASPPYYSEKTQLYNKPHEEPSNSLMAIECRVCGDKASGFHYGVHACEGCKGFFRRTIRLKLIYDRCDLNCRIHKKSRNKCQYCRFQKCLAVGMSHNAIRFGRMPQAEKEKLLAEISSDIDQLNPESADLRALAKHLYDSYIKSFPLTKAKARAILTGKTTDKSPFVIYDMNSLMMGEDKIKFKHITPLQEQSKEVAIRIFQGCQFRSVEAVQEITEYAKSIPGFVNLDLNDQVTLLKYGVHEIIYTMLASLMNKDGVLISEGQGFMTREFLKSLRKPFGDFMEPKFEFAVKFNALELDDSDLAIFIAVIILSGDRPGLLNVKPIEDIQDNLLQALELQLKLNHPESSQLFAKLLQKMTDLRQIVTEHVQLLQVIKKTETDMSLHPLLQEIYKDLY
Procedure, shortened: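 Beta-lactamase FRET fluorescence was the read-out after a 1 h room-temperature substrate step, following 17 h compound treatment at 37C of HEK293H cells expressing a UAS-driven bla reporter responsive to PPARg.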

[13] = qHTS assay for small molecule agonists of the antioxidant response element (ARE) signaling pathway - cell viability counter screen (AID 743203; calls by dose curve; also: nearly all actives have a fitted effect of over 55% in size)
Procedure, shortened: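 HepG2 cells carrying ARE-driven beta-lactamase; 2,000 cells/well; 5 hrs plating; compound pinned from DMSO; 16 hrs 37C/5% CO2; CellTiter-Glo added; 30 min RT; luminescence.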

[14] = qHTS assay for small molecule activators of the heat shock response signaling pathway - cell viability counter screen (AID 743209); also: nearly all actives have a fitted effect of over 50% in size
Procedure, shortened: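 Luminescence from CellTiter-Glo, added after the beta-lactamase FRET read, gave the viability signal. Cells were HSE-bla HeLa treated with DMSO-dissolved compounds for 5 h at 37 C following overnight plating.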

[15] = qHTS assay to identify small molecule that activate the aryl hydrocarbon receptor (AhR) signaling pathway - cell viability counter screen (AID 743086);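 also: HepG2 liver cells carrying the AhR DRE luciferase reporter; nearly all actives have a fitted effect of over 45% in size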
Procedure, shortened: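 Cytotoxicity counter screen: CellTiter-Fluor signal (30 min, 37 C) in 4000 HepG2 cells/well carrying the DRE-luciferase reporter, following 24 h compound exposure at 37 C.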

[16] = target: Peroxisome proliferator-activated receptor gamma (Homo sapiens) (UniProt P37231); assay: qHTS assay to identify small molecule antagonists of the peroxisome proliferator-activated receptor gamma (PPARg) signaling pathway (AID 743191; calls by dose curve; also: nearly all actives have a fitted effect of over 30% in size)
Procedure, shortened: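 Beta-lactamase reporter under UAS control in HEK293H PPARg-bla cells; compound treatment 17 h at 37C. Read-out: fluorescence intensity after 1 h room-temperature incubation with LiveBLAzer B/G FRET substrate.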

[17] = qHTS assay to identify small molecule antagonists of the peroxisome proliferator-activated receptor gamma (PPARg) signaling pathway - cell viability counter screen (AID 743194); conditions: Potency: co-treated with 50 nM rosiglitazone unless noted; also: nearly all actives have a fitted effect of over 55% in size
Procedure, shortened: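 Viability was measured as CellTiter-Glo luminescence in GeneBLAzer PPARg UAS-bla HEK293H cells. These cells had been exposed 17 h at 37 C to compounds together with rosiglitazone at 50 nM final, with the beta-lactamase readout taken in the same wells.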

[18] = qHTS assay for small molecule agonists of the antioxidant response element (ARE) signaling pathway (AID 743202; active = well fitted activation curve with a large enough effect in the signal ratio in the repeat runs, not every such curve was filed as active; inconclusive = weak or mixed curves, or effect the other way; inactive = no such curve, though single readings can be large or run the other way; the % refers to the signal ratio; also: potency is read from the fitted curve at half-maximal effect)
Procedure, shortened: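 An ARE-responsive beta-lactamase gene stably integrated in HepG2 cells serves as reporter. After 5 h plating and 16 h compound incubation at 37 C, fluorescence of the B/G FRET substrate was measured.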

[19] = qHTS assay for small molecule activators of the heat shock response signaling pathway (AID 743210; active = well fitted activation curve with a large enough effect in the signal ratio in the repeat runs, with a control signal flat, not every such curve was filed as active; inconclusive = weak or mixed curves; the % refers to the signal ratio;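 also: HeLa cells with beta-lactamase reporter driven by heat shock elements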)
Procedure, shortened: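 In HSE-bla HeLa cells, 5 h compound incubation (37 C) precedes addition of LiveBLAzer B/G substrate; after 2.5 h at room temperature, fluorescence intensity indicates reporter induction.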

SMILES | Potency [1] | Potency [2] | Potency [3] | Potency [4] | Potency [5] | Potency [6] | Potency [7] | Potency [8] | Potency [9] | Potency (Aromatase (Homo sapiens)) | Potency [10] | Potency [11] | Potency [12] | Potency [13] | Potency [14] | Potency [15] | Potency [16] | Potency [17] | Potency [18] | Potency [19]
CC[n+]1c(-c2ccccc2)c2cc(N)ccc2c2ccc(N)cc21 | inactive and 54.2 µM (active) | 23.7 µM (active) and 27.2 µM (active) | inactive | 26.8 µM [inconclusive] (active) and 30.8 µM [inconclusive] (active) | inactive | 4.25 µM [inconclusive] (active) and 19 µM [inconclusive] (active) and 5.47 µM [inconclusive] (active) | inactive | inactive | 54.2 µM (active) | 18.8 µM (active) and 26.6 µM (active) and 12.1 µM (active) | inactive and 30.5 µM (active) | 26.6 µM (active) and 29.8 µM (active) and 12.1 µM (active) | inactive | inactive | inactive | – | – | – | – | –
O=[N+]([O-])/N=C1\NCCN1Cc1ccc(Cl)nc1 | inactive | inactive | inactive | inactive | inactive | inactive | inactive | inactive | inactive | inactive | inactive | – | inactive | inactive | inactive | inactive | inactive | inactive | inactive | inactive
CC1(C)Cc2cccc(O)c2O1 | inactive | inactive | inactive | inactive | inactive | inactive | inactive | inactive | inactive | inactive | inactive | inactive | inactive | inactive | inactive | – | – | inactive | inactive | inactive
C[C@]12CCC(=O)C=C1CC[C@@H]1[C@@H]2CC[C@@]2(C)[C@H]1CC[C@]2(C)O | inactive and 61.4 µM (active) | 10.6 µM (active) and 24.5 µM (active) | inactive | inactive | inactive | 2.13 µM [inconclusive] (active) and 4.25 µM [inconclusive] (active) and 1.39 µM [inconclusive] (active) | 376 nM (active) and 106 nM (active) and 179 nM (active) | inactive | inactive | inactive | inactive | inactive | inactive | inactive | inactive | inactive | – | inactive | – | inactive
CNC(=O)Oc1cccc2c1OC(C)(C)C2 | inactive | inactive | inactive | inactive | inactive | inactive | inactive and 24.3 µM (active) | inactive | inactive | inactive | inactive | inactive | inactive | inactive | inactive | – | – | inactive | inactive | inactive
c1ccc2c(c1)Nc1ccccc1S2 | inactive | inactive | inactive | inactive | inactive | inactive | 26.6 µM (active) and 38.6 µM (active) | inactive | inactive | inactive | inactive | – | inactive | inactive | inactive | inactive | inactive | inactive | inactive | inactive
COc1ccc(O)c(C(C)(C)C)c1 | inactive | inactive | inactive | inactive | inactive | inactive | inactive | inactive | inactive | inactive | inactive | inactive | inactive | inactive | inactive | inactive | – | inactive | – | inactive
CCOP(=S)(OCC)SCn1c(=O)oc2cc(Cl)ccc21 | inactive | 68.6 µM (active) | inactive | inactive | inactive | inactive | inactive | inactive | inactive | 65.6 µM (active) | inactive | 32.9 µM (active) and 61.1 µM (active) | inactive | inactive | inactive | inactive | inactive | – | 9.69 µM (active) | inactive
O=NN(c1ccccc1)c1ccccc1 | inactive | inactive | inactive | inactive | inactive | 53.7 µM [inconclusive] (active) and inactive | 47.4 µM (active) | inactive | inactive | inactive | inactive | inactive | inactive | inactive | inactive | – | – | inactive | inactive | inactive
N#Cc1cccnc1 | inactive | inactive | inactive | inactive | inactive | inactive | inactive | inactive | inactive | inactive | inactive | inactive | inactive | inactive | inactive | inactive | – | inactive | inactive | inactive
Cc1cccc(N=Nc2ccc(N(C)C)cc2)c1 | inactive | inactive | inactive | inactive | inactive | inactive | 139 nM (active) and 864 nM (active) | – | 31.2 µM (active) and 27.3 µM (active) | inactive | – | 13.9 µM (active) and 9.69 µM (active) | inactive | inactive | inactive | – | – | inactive | – | –
CCCCOCCOC(C)=O | inactive | inactive | inactive | inactive | inactive | inactive | inactive | inactive | inactive | inactive | inactive | inactive | inactive | inactive | inactive | – | – | inactive | inactive | inactive
CN(C)c1nc(=O)n(C2CCCCC2)c(=O)n1C | inactive | inactive | inactive | inactive | inactive | inactive | inactive | inactive | inactive | inactive | inactive | inactive | inactive | inactive | inactive | – | – | inactive | inactive | inactive
